Results reported in PubChem BioAssay (NCI).
About 83,000 compounds went through this panel and 20% of them were active in at least one assay; those are over-represented in the sample as a whole.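 Single-dose data. Exposure time 48 hours. Values below 10 considered active.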 Values without a mark were called inactive. Active and inactive are the calls of the source.

Tests used:
Experiment in all cases: NCI-60 one-dose screen, 48 h (100 = growth as untreated, 0 = no growth, -100 = all killed)
[1] = tested on: HCT-15 colon; conditions: 10 µM unless noted
[2] = tested on: HT29 colon; conditions: 10 µM unless noted
[3] = tested on: SNB-75 CNS; conditions: 10 µM unless noted
[4] = tested on: U251 CNS; conditions: 10 µM unless noted
[5] = tested on: PC-3 prostate; conditions: 10 µM unless noted
[6] = tested on: SK-MEL-5 melanoma; conditions: 10 µM unless noted
[7] = tested on: LOX IMVI melanoma; conditions: 10 µM unless noted
[8] = tested on: SK-MEL-28 melanoma; conditions: 10 µM unless noted
[9] = tested on: SK-MEL-2 melanoma; conditions: 10 µM unless noted
[10] = tested on: EKVX NSCLC; conditions: 10 µM unless noted
[11] = tested on: UO-31 renal; conditions: 10 µM unless noted
[12] = tested on: TK-10 renal; conditions: 10 µM unless noted
[13] = tested on: ACHN renal; conditions: 10 µM unless noted
[14] = tested on: CAKI-1 renal; conditions: 10 µM unless noted
[15] = tested on: A498 renal; conditions: 10 µM
[16] = tested on: HL-60(TB) leukemia; conditions: 10 µM unless noted
[17] = tested on: SNB-19 CNS; conditions: 10 µM unless noted
[18] = tested on: UACC-62 melanoma; conditions: 10 µM unless noted
[19] = tested on: SN12C renal; conditions: 10 µM unless noted
[20] = tested on: CCRF-CEM leukemia; conditions: 10 µM unless noted

SMILES: O=C(Nc1ccc([As]=[As]c2ccc(NC(=O)c3ccccc3)cc2)cc1)c1ccccc1 (configuration not stated)
- growth [1]: -79.6% (active)
- growth [2]: -35.7% (active)
- growth [3]: -97% (active)
- growth [4]: -78.6% (active)
- growth [5]: -86.2% (active)
- growth [6]: -99.6% (active)
- growth [7]: -52.2% (active)
- growth [8]: -94% (active)
- growth [9]: -81.4% (active)
- growth [10]: -69.1% (active)
- growth [11]: -96.7% (active)
- growth [12]: -98.4% (active)
- growth [13]: -92.4% (active)
- growth [14]: -80.2% (active)
- growth [15]: -97.5% (active)
- growth [16]: -53.9% (active)

SMILES: O=C(N/N=C\c1ccc(N(CCCl)CCCl)cc1)c1cccc([N+](=O)[O-])c1
- growth [1]: 98.7%
- growth [3]: 60%
- growth [17]: 77.3%
- growth [4]: 73.9%
- growth [5]: 89.1%
- growth [6]: 93.9%
- growth [18]: 77.9%
- growth [7]: 83.4%
- growth [8]: 108%
- growth [9]: 101%
- growth [10]: 88.6%
- growth [19]: 88.9%
- growth [11]: 90.6%
- growth [12]: 99.2%
- growth [13]: 94.4%
- growth [14]: 89.3%
- growth [15]: 118%
- growth [20]: 82.5%

SMILES: Fc1cccc(NCOOC2(OOCNc3cccc(F)c3)CCCCC2)c1
- growth [1]: 99.2%
- growth [2]: 96%
- growth [17]: 96.2%
- growth [4]: 102%
- growth [5]: 88.9%
- growth [6]: 95.2%
- growth [18]: 104%
- growth [7]: -68.9% (active)
- growth [8]: 109%
- growth [9]: 91.7%
- growth [10]: 93.8%
- growth [19]: 103%
- growth [11]: -58.2% (active)
- growth [12]: 90.8%
- growth [13]: 95%
- growth [14]: 52.3%
- growth [15]: 92.4%
- growth [16]: 88.3%
- growth [20]: 84.1%

SMILES: COc1ccc(NC([Se])=NC23CC4CC(CC(C4)C2)C3)cc1
- growth [1]: 9.68% (active)
- growth [2]: 5.56% (active)
- growth [17]: 15.7%
- growth [4]: -31% (active)
- growth [5]: 7.99% (active)
- growth [6]: -85.5% (active)
- growth [18]: -24.3% (active)
- growth [7]: 3.59% (active)
- growth [8]: 13.2%
- growth [9]: -8.11% (active)
- growth [10]: -14.3% (active)
- growth [19]: 4.39% (active)
- growth [11]: -27.3% (active)
- growth [12]: -40.9% (active)
- growth [13]: 0.201% (active)
- growth [14]: -31% (active)
- growth [16]: -11.8% (active)
- growth [20]: 5.94% (active)

SMILES: CC[S][Hg][Cl]
- growth [1]: 104%
- growth [3]: 93.6%
- growth [17]: 106%
- growth [4]: 99.6%
- growth [5]: 103%
- growth [6]: 106%
- growth [18]: 103%
- growth [7]: 88.1%
- growth [8]: 111%
- growth [9]: 105%
- growth [10]: 106%
- growth [19]: 105%
- growth [11]: 87.9%
- growth [12]: 115%
- growth [13]: 101%
- growth [14]: 89.7%
- growth [15]: 115%
- growth [16]: 113%
- growth [20]: 93.4%

SMILES: Clc1cccc(NCOOC2(OOCNc3cccc(Cl)c3)CCCCCC2)c1
- growth [1]: 93.2%
- growth [2]: 102%
- growth [17]: 93.2%
- growth [4]: 101%
- growth [5]: 91.2%
- growth [6]: 93.7%
- growth [18]: 102%
- growth [7]: -85.2% (active)
- growth [8]: 107%
- growth [9]: 92.4%
- growth [10]: 89%
- growth [19]: 95.4%
- growth [11]: -47.3% (active)
- growth [12]: 92.2%
- growth [13]: 80.5%
- growth [14]: 36%
- growth [15]: 98.8%
- growth [16]: 78.8%
- growth [20]: 80.2%

SMILES: CC(=O)[C@H]1CC[C@H]2[C@@H]3CC[C@H]4C[C@H](N)CC[C@]4(C)[C@H]3CC[C@]12C
- growth [1]: 64.5%
- growth [2]: 13.7%
- growth [3]: 49.5%
- growth [4]: 69.2%
- growth [5]: 62.1%
- growth [6]: 62.8%
- growth [18]: 80.9%
- growth [7]: 69.4%
- growth [8]: 86.2%
- growth [9]: 89.8%
- growth [10]: 76.9%
- growth [11]: 63.1%
- growth [12]: 82.6%
- growth [13]: 82.9%
- growth [15]: 78.6%
- growth [16]: 63.4%
- growth [20]: 102%

SMILES: COc1cc([N+](=O)[O-])c2nc(C)ccc2c1[N+](=O)[O-]
- growth [1]: 92.9%
- growth [3]: 109%
- growth [17]: 95.2%
- growth [4]: 90%
- growth [5]: 93.9%
- growth [6]: 93.6%
- growth [18]: 86.7%
- growth [7]: 71.5%
- growth [8]: 103%
- growth [9]: 102%
- growth [10]: 112%
- growth [19]: 89%
- growth [11]: 74.9%
- growth [12]: 122%
- growth [13]: 89.5%
- growth [14]: 104%
- growth [15]: 121%
- growth [20]: 91.3%

SMILES: CCCCCCCC(=O)OCC(=O)[C@]1(O)Cc2c(O)c3c(c(O)c2[C@@H](OC2CC(N)C(O)C(C)O2)C1)C(=O)c1c(OC)cccc1C3=O (some centres not stated)
- growth [1]: -61.5% (active)
- growth [2]: -63.5% (active)
- growth [3]: -79.5% (active)
- growth [4]: -46.5% (active)
- growth [5]: -100% (active)
- growth [6]: -91.2% (active)
- growth [7]: -4.4% (active)
- growth [8]: -84% (active)
- growth [9]: -48.3% (active)
- growth [10]: -57.9% (active)
- growth [19]: -69.4% (active)
- growth [11]: -83.2% (active)
- growth [12]: -44.5% (active)
- growth [13]: -82.9% (active)
- growth [14]: -47.9% (active)
- growth [15]: -87.6% (active)
- growth [16]: -92.4% (active)
- growth [20]: -90.3% (active)
